Results on 39 compounds are retold here after ChEMBL document CHEMBL5308504, “Tm Shift (DSF) assay results for EUbOPEN Chemogenomics Library” (2023).

A word on the ΔTm: it is the shift of the melting midpoint relative to a reference.

The structures appear in SMILES notation. Several values for one entry are separate records, joined by “and”; a condition that tells them apart may be missing. Equal values may be shown once.

The target in the first assay is Mitogen-activated protein kinase 1 (Homo sapiens) (UniProt P28482). As to conditions: Compound concentration 20.0 uM, Protein concentration 2.0 uM, Result type QC Liability.
Chain of Mitogen-activated protein kinase 1 (Homo sapiens) (P28482 whole entry): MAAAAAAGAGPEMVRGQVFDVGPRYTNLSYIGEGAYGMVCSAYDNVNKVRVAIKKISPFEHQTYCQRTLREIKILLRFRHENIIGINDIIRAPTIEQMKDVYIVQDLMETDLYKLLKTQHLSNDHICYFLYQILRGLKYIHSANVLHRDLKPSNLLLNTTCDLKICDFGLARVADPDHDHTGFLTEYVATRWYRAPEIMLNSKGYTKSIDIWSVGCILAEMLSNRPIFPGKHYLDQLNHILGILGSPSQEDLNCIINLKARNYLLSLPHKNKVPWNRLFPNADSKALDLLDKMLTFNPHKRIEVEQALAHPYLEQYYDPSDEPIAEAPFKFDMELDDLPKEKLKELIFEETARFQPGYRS
As for `Cc1nc2cccnc2n2c(-c3cc(C(C)(C)O)ncc3Cl)nnc12`, the ΔTm came out at 0.31 °C.

Take `CN1CCC(C#N)(NC(=O)[C@@H](NC(=O)N2CCOCC2)C(C)(C)C)CC1`: the shift in melting temperature (ΔTm) is 0.52 °C.

Take `N#Cc1c(SCc2csc(-c3ccc(Cl)cc3)n2)nc(N2CCCC2)c(C#N)c1-c1ccc(OCCO)cc1`: the ΔTm is 4.1 °C.

Consider `COc1ccc(CC[C@@H](OC(=O)[C@@H]2CCCCN2C(=O)[C@H](c2cc(OC)c(OC)c(OC)c2)C2CCCCC2)c2cccc(OCCN3CCOCC3)c2)cc1OC`, for which the shift in melting temperature (ΔTm) was -0.05 °C.

On to `Fc1ccc(-c2nc(-c3c(F)cccc3F)[nH]c2-c2ccncc2)cc1`, for which the ΔTm was 0.52 °C.

In the case of `Cc1ncc(C(=O)Nc2cc(C(C)(C)C)on2)cc1-n1cc(-c2cnn(C)c2C)nn1`, the ΔTm was found to be 0.26 °C.

With `C[C@@]1(Cc2ccc(C#N)cc2)C(=O)N(c2cc(Cl)cc(Cl)c2)c2ncc(C(=O)NC3(c4nc(C5CCC5)no4)CC3)n21`, the shift in melting temperature (ΔTm) turned out to be 3.07 °C.

On to `O=C(O)c1cccc(C2=C(c3cc(Cl)ccc3OCc3ccc(F)cc3F)CCC2)n1`, for which the shift in melting temperature (ΔTm) was -0.17 °C.

Turning to `Cc1cc(-c2ccnc(Nc3cnn(C)c3)n2)ccc1CNC(=O)N1CC(OC(C)C)C1`, the thermal shift (ΔTm) turned out to be 0.39 °C.

Regarding `CN[C@@H](C)C(=O)N[C@H](C(=O)N1CCC[C@H]1C(=O)Nc1sc(-c2ncco2)nc1-c1ccccc1)C1CCCCC1`, the ΔTm was found to be 0.08 °C.

Turning to `Fc1ccc(-c2nc(-c3ccc4ccccc4c3F)[nH]c2-c2ccncc2)cc1`, the ΔTm turned out to be 0.03 °C.

Take `CN(CC(=O)Nc1ccc(F)c(F)c1F)C(=O)c1ccc2c(c1)OCCO2`: the thermal shift (ΔTm) stood at 0.49 °C.

For `Cc1n[nH]c2ncc(C(=O)N3CCC[C@H]3c3ccc(Cl)cc3)cc12`, the ΔTm was 0.69 °C.

For the compound `N[C@@H]1CCCC[C@H]1Oc1ccc2ncc(-c3cc4ccccc4o3)n2n1`, the ΔTm was determined as 0.17 °C.

Consider `Cc1cc(CN)cc(C)c1-c1ncn(C)c1-c1ccnc2cc(F)ccc12`, for which the thermal shift (ΔTm) was determined as 0.29 °C.

For `CN1CCN(c2ccc(/C=C(\C#N)c3ccccc3Br)cc2)CC1`, the ΔTm came to 0.11 °C.

`N#C/C(=C\c1ccc(O)c(O)c1)C(=O)OCCc1cccs1`: the ΔTm is 0.37 °C.

As for `C[C@@H]1CC(=O)N(C2CC2)N=C1c1ccc(NC(=O)N2Cc3ccncc3C2)cc1`, the ΔTm was 0.29 °C.

In the case of `CC(C)N(C(=O)C1CCOCC1)c1cc(F)c(Oc2ncc(Cn3nccn3)cc2C(F)(F)F)cc1C(=O)O`, the ΔTm is -0.07 °C.

On to `CCOC(=O)N1CCC(CN(Cc2ccc(Cl)cc2)Cc2ccc([N+](=O)[O-])s2)C1` (stereo not drawn), for which the thermal shift (ΔTm) turned out to be 0.21 °C.

For `CNC(=O)c1c[nH]c2ccc(Nc3nccc(-c4ccccn4)n3)cc12`, the ΔTm came out at 0.16 °C.

On to `CC(=O)c1c(C)c2cnc(Nc3ccc(N4CCNCC4)cn3)nc2n(C2CCCC2)c1=O`, for which the ΔTm is 0.09 °C and 0.31 °C.

Regarding `O=C(CCCN1CCC(O)(c2ccc(Cl)cc2)CC1)c1ccc(F)cc1`, the ΔTm turned out to be 0.38 °C.

As for `Cc1csc(S(=O)(=O)N(CC(C)C)c2cc3c(cc2OCc2ccc(C(=O)O)cc2)CCC3)n1`, the ΔTm is -0.27 °C.

As to `Cc1c(-c2c(F)cc(C(N)=O)c3[nH]c4c(c23)CC[C@H](C(C)(C)O)C4)cccc1-n1c(=O)c2cccc(F)c2n(C)c1=O`, the ΔTm is -0.33 °C.

Regarding `COc1ccc(CSc2nnc(-c3ccc4ncsc4c3)o2)cc1C(F)(F)F`, the ΔTm was -8.68 °C.

`COc1cc(N2CCN(C)CC2)ccc1Nc1ncc2c(n1)N(C)c1ccccc1C(=O)N2CC(F)(F)F`: the ΔTm stood at 0.11 °C.

Take `COCc1nc2cnc3cc(-c4c(C)noc4C)c(OC[C@H]4CCNC4)cc3c2n1[C@H](C)c1ccccc1`: the thermal shift (ΔTm) came to 0.35 °C.

On to `CCCCC(C)(O)C/C=C/[C@H]1[C@H](O)CC(=O)[C@@H]1CCCCCCC(=O)O` (stereo partly drawn), for which the ΔTm is -0.33 °C.

For the compound `O=C(O)CCCc1cc2cc(Cl)ccc2n1S(=O)(=O)c1ccc2ncsc2c1`, the ΔTm was determined as 0.26 °C.

`CCc1c(-c2ccc3[nH]ncc3c2)cnc(N)c1-c1ccc(O)cc1`: the ΔTm worked out at 0.44 °C.

For `Cc1sc(C(=O)c2cncnc2N[C@@H]2C[C@H](COS(N)(=O)=O)[C@@H](O)C2)cc1[C@@H]1NCCc2ccc(Cl)cc21`, the shift in melting temperature (ΔTm) is -0.53 °C.

As to `Cc1cccc(-c2nn3c(c2-c2ccnc4ccc(C(N)=O)cc24)CCC3)n1`, the ΔTm was determined as 0.51 °C.

In the case of `Cc1nc(-c2ccc(C(F)(F)F)cc2)sc1C(=O)NCc1ccc(OC(C)(C)C(=O)O)cc1`, the shift in melting temperature (ΔTm) came out at 0.34 °C.

In the case of `Nc1nc(-c2nn(Cc3ccccc3F)c3ncccc23)ncc1C1CC1`, the ΔTm stood at 0.15 °C.

Consider `Cc1cc(CN(CC(=O)Nc2ccc(Cl)cc2Cl)C2CCCCC2)ccc1OCC(=O)O`, for which the ΔTm was -1.06 °C.

Consider `NCC1CCC(CNc2nc(NCc3ccccc3OC(F)(F)F)ncc2[N+](=O)[O-])CC1` (stereo not drawn), for which the ΔTm is -0.1 °C.

Take `COc1ncc(-c2cc(-c3ncc(CN4C[C@@H](C)O[C@@H](C)C4)o3)c3cn[nH]c3c2)cc1NS(C)(=O)=O`: the ΔTm turned out to be 0.18 °C.

As to `CN(C)C(=O)c1sc2nc(N3CCC(S(C)(=O)=O)CC3)cc(C(F)(F)F)c2c1N`, the ΔTm is -0.76 °C and 0.56 °C.

For another assay, the target named is T1, Aurora kinase A (Homo sapiens) (UniProt O14965).
T1 sequence (whole entry): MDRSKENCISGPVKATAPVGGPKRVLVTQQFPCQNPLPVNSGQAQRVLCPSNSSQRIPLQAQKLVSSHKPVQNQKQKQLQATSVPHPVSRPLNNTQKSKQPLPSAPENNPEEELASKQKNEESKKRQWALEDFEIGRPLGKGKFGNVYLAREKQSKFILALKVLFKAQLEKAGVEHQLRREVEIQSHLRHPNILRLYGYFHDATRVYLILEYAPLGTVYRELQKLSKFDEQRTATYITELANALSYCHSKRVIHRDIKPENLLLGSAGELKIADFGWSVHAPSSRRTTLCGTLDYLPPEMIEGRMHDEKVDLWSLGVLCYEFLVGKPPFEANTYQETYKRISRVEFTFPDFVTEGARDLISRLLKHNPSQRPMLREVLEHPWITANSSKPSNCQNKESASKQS
The settings on record: Compound concentration 20.0 uM, Protein concentration 2.0 uM, Result type QC Liability.
In the case of `Cc1nc2cccnc2n2c(-c3cc(C(C)(C)O)ncc3Cl)nnc12`, the ΔTm was -0.06 °C.

As to `CN1CCC(C#N)(NC(=O)[C@@H](NC(=O)N2CCOCC2)C(C)(C)C)CC1`, the shift in melting temperature (ΔTm) is -0.18 °C.

As to `N#Cc1c(SCc2csc(-c3ccc(Cl)cc3)n2)nc(N2CCCC2)c(C#N)c1-c1ccc(OCCO)cc1`, the shift in melting temperature (ΔTm) is -0.18 °C.

Turning to `COc1ccc(CC[C@@H](OC(=O)[C@@H]2CCCCN2C(=O)[C@H](c2cc(OC)c(OC)c(OC)c2)C2CCCCC2)c2cccc(OCCN3CCOCC3)c2)cc1OC`, the ΔTm was -0.45 °C.

Turning to `Fc1ccc(-c2nc(-c3c(F)cccc3F)[nH]c2-c2ccncc2)cc1`, the shift in melting temperature (ΔTm) was -0.55 °C.

Consider `Cc1ncc(C(=O)Nc2cc(C(C)(C)C)on2)cc1-n1cc(-c2cnn(C)c2C)nn1`, for which the shift in melting temperature (ΔTm) was -0.09 °C.

As for `C[C@@]1(Cc2ccc(C#N)cc2)C(=O)N(c2cc(Cl)cc(Cl)c2)c2ncc(C(=O)NC3(c4nc(C5CCC5)no4)CC3)n21`, the ΔTm came to 11.8 °C.

As for `O=C(O)c1cccc(C2=C(c3cc(Cl)ccc3OCc3ccc(F)cc3F)CCC2)n1`, the ΔTm is -0.7 °C.

On to `Cc1cc(-c2ccnc(Nc3cnn(C)c3)n2)ccc1CNC(=O)N1CC(OC(C)C)C1`, for which the ΔTm turned out to be 8.06 °C.

`CN[C@@H](C)C(=O)N[C@H](C(=O)N1CCC[C@H]1C(=O)Nc1sc(-c2ncco2)nc1-c1ccccc1)C1CCCCC1`: the thermal shift (ΔTm) was -0.03 °C.

Turning to `Fc1ccc(-c2nc(-c3ccc4ccccc4c3F)[nH]c2-c2ccncc2)cc1`, the shift in melting temperature (ΔTm) is 0.26 °C.

Take `CN(CC(=O)Nc1ccc(F)c(F)c1F)C(=O)c1ccc2c(c1)OCCO2`: the thermal shift (ΔTm) was -0.17 °C.

On to `Cc1n[nH]c2ncc(C(=O)N3CCC[C@H]3c3ccc(Cl)cc3)cc12`, for which the thermal shift (ΔTm) was found to be 0.03 °C.

Regarding `N[C@@H]1CCCC[C@H]1Oc1ccc2ncc(-c3cc4ccccc4o3)n2n1`, the ΔTm was 1.07 °C.

In the case of `Cc1cc(CN)cc(C)c1-c1ncn(C)c1-c1ccnc2cc(F)ccc12`, the ΔTm amounted to 0.25 °C.

For the compound `CN1CCN(c2ccc(/C=C(\C#N)c3ccccc3Br)cc2)CC1`, the thermal shift (ΔTm) is -1.83 °C.

As for `N#C/C(=C\c1ccc(O)c(O)c1)C(=O)OCCc1cccs1`, the shift in melting temperature (ΔTm) stood at 4.16 °C.

With `C[C@@H]1CC(=O)N(C2CC2)N=C1c1ccc(NC(=O)N2Cc3ccncc3C2)cc1`, the ΔTm was 0.22 °C.

With `CC(C)N(C(=O)C1CCOCC1)c1cc(F)c(Oc2ncc(Cn3nccn3)cc2C(F)(F)F)cc1C(=O)O`, the ΔTm is -0.1 °C.

As for `CCOC(=O)N1CCC(CN(Cc2ccc(Cl)cc2)Cc2ccc([N+](=O)[O-])s2)C1` (stereo not drawn), the thermal shift (ΔTm) was -0.41 °C.

`CNC(=O)c1c[nH]c2ccc(Nc3nccc(-c4ccccn4)n3)cc12`: the shift in melting temperature (ΔTm) came out at 1.47 °C.

Consider `CC(=O)c1c(C)c2cnc(Nc3ccc(N4CCNCC4)cn3)nc2n(C2CCCC2)c1=O`, for which the ΔTm was -0.85 °C and 0.31 °C.

Turning to `O=C(CCCN1CCC(O)(c2ccc(Cl)cc2)CC1)c1ccc(F)cc1`, the shift in melting temperature (ΔTm) is -0.3 °C.

With `Cc1csc(S(=O)(=O)N(CC(C)C)c2cc3c(cc2OCc2ccc(C(=O)O)cc2)CCC3)n1`, the shift in melting temperature (ΔTm) is -0.4 °C.

Consider `Cc1c(-c2c(F)cc(C(N)=O)c3[nH]c4c(c23)CC[C@H](C(C)(C)O)C4)cccc1-n1c(=O)c2cccc(F)c2n(C)c1=O`, for which the ΔTm is 10.9 °C.

Consider `COc1ccc(CSc2nnc(-c3ccc4ncsc4c3)o2)cc1C(F)(F)F`, for which the ΔTm came out at 1.22 °C.

On to `COc1cc(N2CCN(C)CC2)ccc1Nc1ncc2c(n1)N(C)c1ccccc1C(=O)N2CC(F)(F)F`, for which the ΔTm turned out to be 0.18 °C.

In the case of `COCc1nc2cnc3cc(-c4c(C)noc4C)c(OC[C@H]4CCNC4)cc3c2n1[C@H](C)c1ccccc1`, the ΔTm is -0.39 °C.

As for `CCCCC(C)(O)C/C=C/[C@H]1[C@H](O)CC(=O)[C@@H]1CCCCCCC(=O)O` (stereo partly drawn), the thermal shift (ΔTm) is -0.31 °C.

On to `O=C(O)CCCc1cc2cc(Cl)ccc2n1S(=O)(=O)c1ccc2ncsc2c1`, for which the shift in melting temperature (ΔTm) is -0.83 °C.

As for `CCc1c(-c2ccc3[nH]ncc3c2)cnc(N)c1-c1ccc(O)cc1`, the ΔTm worked out at 3.28 °C.

As to `Cc1sc(C(=O)c2cncnc2N[C@@H]2C[C@H](COS(N)(=O)=O)[C@@H](O)C2)cc1[C@@H]1NCCc2ccc(Cl)cc21`, the shift in melting temperature (ΔTm) was -0.27 °C.

Regarding `Cc1cccc(-c2nn3c(c2-c2ccnc4ccc(C(N)=O)cc24)CCC3)n1`, the ΔTm is -0.95 °C.

In the case of `Cc1nc(-c2ccc(C(F)(F)F)cc2)sc1C(=O)NCc1ccc(OC(C)(C)C(=O)O)cc1`, the thermal shift (ΔTm) was 0.59 °C.

Consider `Nc1nc(-c2nn(Cc3ccccc3F)c3ncccc23)ncc1C1CC1`, for which the ΔTm came out at 0.14 °C.

`Cc1cc(CN(CC(=O)Nc2ccc(Cl)cc2Cl)C2CCCCC2)ccc1OCC(=O)O`: the ΔTm is -2 °C.

As to `NCC1CCC(CNc2nc(NCc3ccccc3OC(F)(F)F)ncc2[N+](=O)[O-])CC1` (stereo not drawn), the shift in melting temperature (ΔTm) came to 1.01 °C.

`COc1ncc(-c2cc(-c3ncc(CN4C[C@@H](C)O[C@@H](C)C4)o3)c3cn[nH]c3c2)cc1NS(C)(=O)=O`: the thermal shift (ΔTm) came out at 1.26 °C.

On to `CN(C)C(=O)c1sc2nc(N3CCC(S(C)(=O)=O)CC3)cc(C(F)(F)F)c2c1N`, for which the ΔTm is -0.67 °C and 0 °C.
